Reference: PubChem BioAssay (EPA / NIEHS)
Records with an inconclusive call do not appear. Some structures have more than one record in an assay (separate samples or runs), and their calls can disagree. Active and inactive are the calls of the source. Rule for the calls, unless noted: active = hit-call score of the fitted dose curve at least 0.9, where 1 is the maximum; inactive = score below 0.9.

Legend:
[1] = read-out: Collagen I, COL1A1 (gene 1277); assay: BSK_MyoF_CollagenI: BioMAP Diversity Plus: MyoF Assay for Collagen I Biomarker Activity (AID 2284238); settings: primary human lung fibroblasts
Summary of the method: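 Collagen I levels measured by ELISA on human lung fibroblast cultures 24 h post-dosing, with curve fitting in the positive direction relative to DMSO; SRB staining of parallel wells marked cytotoxicity.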

[2] = read-out: Collagen III, COL3A1 (gene 1281); assay: BSK_MyoF_CollagenIII: BioMAP Diversity Plus: MyoF Assay for Collagen III Biomarker Activity (AID 2284239); settings: primary human lung fibroblasts
Summary of the method: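 Collagen III biomarker quantified by ELISA in human lung fibroblast cultures 24 h after dosing. Activity fitted in the positive direction against DMSO as baseline.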

[3] = read-out: Interleukin 17F (IL17F), IL17F (gene 112744); assay: BSK_BT_xIL17F: BioMAP Diversity Plus: BT Assay for Interleukin 17F (IL17F) Biomarker Activity (AID 2284243); settings: primary human B cells with PBMC
Summary of the method: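 Human B cells co-cultured with PBMC; secreted IL-17F quantified by LumineX xMAP 24 hours after chemical dosing. Activity fitted in the positive direction against DMSO negative control as baseline.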

[4] = read-out: Actin alpha 1 (ACTA1), ACTA1 (gene 58); assay: BSK_MyoF_ACTA1: BioMAP Diversity Plus: MyoF Assay for Actin alpha 1 (ACTA1) Biomarker Activity (AID 2284244); settings: primary human lung fibroblasts
Summary of the method: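 Human lung fibroblasts (MyoF system) dosed with test chemical for 24 h; α-SMA measured by ELISA. Gain of signal fitted relative to DMSO negative control as baseline.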

[5] = read-out: Interleukin 2 (IL2), IL2 (gene 3558); assay: BSK_BT_xIL2: BioMAP Diversity Plus: BT Assay for Interleukin 2 (IL2) Biomarker Activity (AID 2284245); settings: primary human B cells with PBMC
Summary of the method: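 Human B cells co-cultured with PBMC, exposed to test chemical for 24 h. Secreted IL-2 quantified by Luminex xMAP bead immunoassay; activity fitted in the positive direction relative to DMSO vehicle baseline.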

[6] = read-out: Basic fibroblast growth factor (bFGF), FGF2 (gene 2247); assay: BSK_MyoF_bFGF: BioMAP Diversity Plus: MyoF Assay for Basic fibroblast growth factor (bFGF) Biomarker Activity (AID 2284246); settings: primary human lung fibroblasts
Summary of the method: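 Human lung fibroblasts were dosed with chemicals and bFGF was quantified by ELISA 24 h later. Activity was fitted in the gain-of-signal direction relative to DMSO as negative control and baseline. Parallel SRB total-protein staining tracked overt cytotoxicity.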

[7] = read-out: Collagen IV, COL4A1 (gene 1282); assay: BSK_MyoF_CollagenIV: BioMAP Diversity Plus: MyoF Assay for Collagen IV Biomarker Activity (AID 2284247); settings: primary human lung fibroblasts
Summary of the method: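 Primary human lung fibroblasts were exposed to test chemicals and sampled 24 h after dosing. Collagen IV levels were measured by ELISA and fitted in the positive direction against DMSO as negative control and baseline.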

[8] = read-out: Monokine induced gamma interferon (MIG), CXCL9 (gene 4283); assay: BSK_KF3CT_MIG: BioMAP Diversity Plus: KF3CT Assay for Monokine induced gamma interferon (MIG) Biomarker Activity (AID 2284248); settings: primary human keratinocytes with fibroblasts
Summary of the method: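 Parallel cultures were stained with SRB (560 nm) to check cytotoxicity. MIG was quantified by ELISA in a primary human skin keratinocyte/fibroblast co-culture 24 h post-dosing, with gain of signal fitted relative to DMSO.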

[9] = read-out: Collagen I, COL1A1 (gene 1277); assay: BSK_hDFCGF_CollagenI: BioMAP Diversity Plus: hDFCGF Assay for Collagen I Biomarker Activity (AID 2284250); settings: primary human foreskin fibroblasts
Summary of the method: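 Primary human foreskin fibroblasts (hDFCGF system) exposed to chemical for 24 h; Collagen I measured by ELISA. Activity fitted in the positive direction relative to DMSO baseline, with SRB total-protein staining in parallel cultures for overt cytotoxicity.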

[10] = read-out: Interferon-inducible T-cell alpha chemoattractant (ITAC), CXCL11 (gene 6373); assay: BSK_hDFCGF_ITAC: BioMAP Diversity Plus: hDFCGF Assay for Interferon-inducible T-cell alpha chemoattractant (ITAC) Biomarker Activity (AID 2284251); settings: primary human foreskin fibroblasts
Summary of the method: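 Fibroblasts (human foreskin, primary) are treated with chemical, cultured 24 h, then assayed for I-TAC by ELISA. Overt toxicity is checked in parallel cultures by sulforhodamine B staining of total protein at the same time point.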

[11] = read-out: Monocyte Chemoattractant Protein-1 (MCP1), CCL2 (gene 6347); assay: BSK_IMphg_MCP1: BioMAP Diversity Plus: IMphg Assay for Monocyte Chemoattractant Protein-1 (MCP1) Biomarker Activity (AID 2284253); settings: primary human endothelial cells with macrophages
Summary of the method: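 Human venular endothelial cells co-cultured with macrophages; MCP-1 measured by ELISA 24 hours post-dose and fitted against DMSO. Cytotoxicity monitored by SRB total-protein staining in parallel cultures.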

[12] = read-out: Interleukin-8 (IL8), CXCL8 (gene 3576); assay: BSK_KF3CT_IL8: BioMAP Diversity Plus: KF3CT Assay for Interleukin-8 (IL8) Biomarker Activity (AID 2284254); settings: primary human keratinocytes with fibroblasts
Summary of the method: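 IL-8 by ELISA in primary human skin co-culture (keratinocytes plus fibroblasts) 24 h post-dose, DMSO as baseline. Cytotoxicity assessed in parallel by sulforhodamine B total-protein staining.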

[13] = read-out: Macrophage Inflammatory Protein-1 Alpha (MIP1a), CCL3 (gene 6348); assay: BSK_IMphg_MIP1a: BioMAP Diversity Plus: IMphg Assay for Macrophage Inflammatory Protein-1 Alpha (MIP1a) Biomarker Activity (AID 2284255); settings: primary human endothelial cells with macrophages
Summary of the method: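 Co-culture of human venular endothelial cells and macrophages exposed to compounds for 24 h; MIP-1a measured by ELISA relative to DMSO. Cytotoxicity assessed in parallel cultures by sulforhodamine B total-protein staining at 560 nm.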

[14] = read-out: Plasminogen activator inhibitor-1 (PAI1), SERPINE1 (gene 5054); assay: BSK_MyoF_PAI1: BioMAP Diversity Plus: MyoF Assay for Plasminogen activator inhibitor-1 (PAI1) Biomarker Activity (AID 2284256); settings: primary human lung fibroblasts;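 note: PAI-1 protein level measured by ELISA in fibroblast cultures; PAI-1 read 24 h after compound addition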
Summary of the method: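 Human lung fibroblasts (MyoF system) were exposed to test chemicals for 24 h, then PAI-1 was quantified by ELISA. Activity was fitted in the positive (signal-gain) direction relative to DMSO vehicle as baseline.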

[15] = CCTE_Mundy_HCI_Cortical_NOG_NeuronCount: CCTE's Neurite Outgrowth Assay in rat cortical cells for Neuron Count, Mundy Lab (AID 2284236; active = hit-call score of the fitted dose curve at least 0.9, where 1 is the maximum;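 note: neurons counted by imaging betaIII-tubulin and Hoechst stained cortical cells; cells exposed to compound for about 48 hours before fixation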)
Summary of the method: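 Read-out: neuron number by high-content imaging of betaIII-tubulin (Alexa Fluor-488) and Hoechst-labelled rat primary cortical cells.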

[16] = CCTE_Mundy_HCI_Cortical_NOG_BPCount: CCTE's Neurite Outgrowth Assay in rat cortical cells for Branch Point Count, Mundy Lab (AID 2284237);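 for AC50: branch points counted about two days after chemical exposure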
Summary of the method: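 Measured 50.33 h after dosing, this morphology endpoint uses rat primary cortical cultures labelled for betaIII-tubulin. Branch points are quantified by high-content imaging, with DMSO as negative control and baseline.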

[17] = CCTE_Mundy_HCI_hNP1_Casp3_7: CCTE's Caspase-Glo 3/7 Assay in human neuroprogenitor cells for Apoptosis, Mundy Lab (AID 2284240)
Summary of the method: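 Apoptosis is scored by activated caspase-3/7 luminescence in WA09-derived neural progenitor cells, measured 26.5 h after chemical dosing. Values represent gain of signal relative to DMSO vehicle.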

[18] = CCTE_Mundy_HCI_hNP1_CellTiter: CCTE's Cell Titer-Glo 2 Assay in human neuroprogenitor cells for Viability, Mundy Lab (AID 2284241; active = hit-call score of the fitted dose curve at least 0.9, where 1 is the maximum;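 for AC50: a hit is a drop in ATP luminescence versus DMSO meaning reduced viability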)
Summary of the method: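 Human neural progenitor cells (hNP1, WA09-derived) were plated on poly-L-ornithine/laminin and grown 40 to 44 hours at 37 °C, 5% CO2 before chemical addition. Twenty-four hours later, ATP was measured by CellTiter-Glo luminescence; loss of signal versus DMSO indicates reduced viability.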

[19] = CCTE_Mundy_HCI_Cortical_Synap_Neur_Matur_NeuronCount: CCTE's Synaptogenesis and Neurite Maturation Assay in rat cortical cells for Neuron Count, Mundy Lab (AID 2284242; active = hit-call score of the fitted dose curve at least 0.9, where 1 is the maximum;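 for AC50: neuron number from Hoechst nuclei and MAP2 staining by high-content imaging; hits reduce neuron count versus DMSO baseline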)
Summary of the method: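 Rat primary cortical cells received AraC at DIV 5 to arrest glia, then were dosed with chemicals at DIV 7 through DIV 12. Fixed cells were stained for nuclei, MAP2 and synaptophysin, and neurons were counted by high-content imaging relative to DMSO.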

[20] = TAMU_PeakParms_SingleDonor1434_QT: Texas A&M University (TAMU) 1.5-hr Human Induced Pluripotent Stem Cell (iPSC)-derived Cardiomyocytes Calcium (Ca+2) Flux Assay for Cardiotoxicity: QT (decay-rise ratio) (AID 2284235; active = hit-call score of the fitted dose curve at least 0.9, where 1 is the maximum)
Summary of the method: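 iPSC-derived cardiomyocytes (single donor 1434) dosed at 0.2, 1, 10, 100 uM final in 0.5% DMSO, 90 min at 37C. Ca2+ flux fluorescence decay/rise ratio; EC05 (5% increase versus DMSO) as POD, excluding beat-arrest and severe-notch data.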

O=S(=O)(O)C(F)(F)C(F)(F)C(F)(F)C(F)(F)C(F)(F)C(F)(F)C(F)(F)C(F)(F)C(F)(F)C(F)(F)F
outcome [1]: inactive
outcome [2]: inactive
outcome [3]: inactive
outcome [4]: inactive
outcome [5]: inactive
outcome [6]: inactive
outcome [7]: inactive
outcome [8]: inactive
outcome [9]: inactive
AC50 [10]: 8.02 µM (active)
outcome [10]: inactive
outcome [11]: inactive
outcome [12]: inactive
outcome [13]: inactive
outcome [14]: inactive

CC(C)c1c(C(=O)Nc2ccccc2)c(-c2ccccc2)c(-c2ccc(F)cc2)n1CC[C@@H](O)C[C@@H](O)CC(=O)O
AC50 [15]: 7.8 µM (active)
AC50 [16]: 89.6 nM (active)
AC50 [17]: 12.1 µM (active)
AC50 [18]: 12.8 µM (active)
AC50 [19]: 5.15 µM (active)

Nc1ccn([C@@H]2O[C@H](CO)[C@@H](O)C2O)c(=O)n1 (some centres undefined)
AC50 [15]: 2.74 µM (active)
AC50 [17]: 0.207 µM (active)
AC50 [19]: 10.8 µM (active)

O=C(CCCN1CCC(O)(c2ccc(Cl)cc2)CC1)c1ccc(F)cc1
outcome [15]: inactive
AC50 [17]: 70.7 µM (active)
AC50 [19]: 21.9 µM (active)

O=C1NS(=O)(=O)c2ccccc21
outcome [20]: inactive
outcome [15]: inactive
outcome [16]: inactive
outcome [17]: inactive
outcome [18]: inactive
outcome [19]: inactive
outcome [8]: inactive
outcome [9]: inactive
outcome [10]: inactive
outcome [12]: inactive

CN(Cc1cnc2nc(N)nc(N)c2n1)c1ccc(C(=O)N[C@@H](CCC(=O)O)C(=O)O)cc1
outcome [15]: inactive
outcome [16]: inactive
outcome [1]: inactive
outcome [2]: inactive
outcome [17]: inactive
outcome [18]: inactive
outcome [19]: inactive
outcome [3]: inactive
outcome [4]: inactive
outcome [5]: inactive
outcome [6]: inactive
outcome [7]: inactive
outcome [8]: inactive
outcome [9]: inactive
outcome [10]: inactive
outcome [11]: inactive
outcome [12]: inactive
outcome [13]: inactive
outcome [14]: inactive

C=CC(C)(CCC=C(C)C)OC(C)=O (centres undefined)
outcome [1]: inactive
outcome [2]: inactive
outcome [3]: inactive
outcome [4]: inactive
outcome [5]: inactive
outcome [6]: inactive
outcome [7]: inactive
outcome [14]: inactive

C=CC(=C)CC/C=C(\C)CCC=C(C)C
outcome [1]: inactive
outcome [2]: inactive
outcome [3]: inactive
outcome [4]: inactive
outcome [5]: inactive
outcome [6]: inactive
outcome [7]: inactive
outcome [14]: inactive

Cc1ccc(C(=O)c2ccccc2)cc1
outcome [1]: inactive
outcome [2]: inactive
outcome [3]: inactive
AC50 [4]: 20 µM (active)
outcome [5]: inactive
outcome [6]: inactive
AC50 [7]: 20 µM (active)
outcome [14]: inactive

Oc1cc2ccccc2cc1O
outcome [1]: inactive
outcome [2]: inactive
outcome [3]: inactive
outcome [4]: inactive
outcome [5]: inactive
outcome [6]: inactive
outcome [7]: inactive
outcome [14]: inactive

O=P(O)(O)CCC(F)(F)C(F)(F)C(F)(F)C(F)(F)C(F)(F)C(F)(F)C(F)(F)C(F)(F)F
outcome [1]: inactive
outcome [2]: inactive
outcome [17]: inactive
outcome [18]: inactive
outcome [3]: inactive
outcome [4]: inactive
outcome [5]: inactive
outcome [6]: inactive
outcome [7]: inactive
outcome [8]: inactive
outcome [9]: inactive
AC50 [10]: 0.236 µM (active)
outcome [10]: inactive
outcome [11]: inactive
outcome [12]: inactive
outcome [13]: inactive
outcome [14]: inactive
